Source: PubChem BioAssay (National Center for Advancing Translational Sciences (NCATS))
Shown are actives, neighbours in structure and some others; about 3.3% of the full set was active somewhere.
Vaccinia mCherry = vaccinia inhibition (mCherry reporter) | 310,000 tested, 0.63% active | Vaccinia virus mCherry reporter infection, fluorescence | Potency, µM (highest dose often 36.5 µM), inactives show top-dose activity change, negative = inhibition, hits mostly inhibitors; calls by dose curve; tested in A549 cells; note: nearly all actives have a fitted effect of over 35% in size
VACV Venus inh = inhibitors of vaccinia virus (Venus reporter); 330,000 tested, 0.46% active; Potency, µM (series often up to 36.5 µM), inactives show top-dose activity change, negative = inhibition, usual class: inhibitors; AID 720580; Vaccinia virus Venus reporter expression, fluorescence; calls by dose curve; tested in A549 cells; note: nearly all actives have a fitted effect of over 30% in size
HCV inh = HCV inhibition. Huh7.5.1 HCVcc-Cre infection, luciferase reporter, 44 h. Potency, µM (doses to about 41.8 µM), inactives show top-dose activity change, negative = inhibition, usual class: inhibitors. 340,000 tested, 3.4% active. AID 651820; active = well fitted inhibition curve with a large enough effect; inconclusive = small, poorly fitted or top-dose-only effect, or another doubt; inactive = no such curve, though single readings can be large or run the other way
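Cells seeded at 1,000/well and cultured 4 h, then compounds added followed by HCVcc-Cre virus (~0.5 moi). After 44 h further culture, luciferase substrate was added, plates held 15 min at room temperature, and luminescence read for 15 sec.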
The depositor's hits bear a star; [ ] = remark or other dose. % is set by controls: 0 for no effect and ±100 for the full control effect; potency is the fitted concentration of half-maximal effect.

CCN(CC(=O)Nc1ccc2c(c1)OCCO2)C(=O)/C=C/c1cc(Br)ccc1OC was read as Vaccinia mCherry inactive and VACV Venus inh -18%.
COc1ccccc1Cn1ccn(Cc2c(F)cccc2Cl)c(=O)c1=O was read as Vaccinia mCherry -10% and VACV Venus inh -4%.
`COc1ccc(-n2nc([N+](=O)[O-])c(=NCCc3ccc(C)cc3)n2O)cc1` gave Vaccinia mCherry -19%, VACV Venus inh -11% and HCV inh 0%.
For Cc1ccccc1OCCCCn1cnc2ccccc21 the results were HCV inh 7.9µM*.
`CCN(Cc1ccccc1)S(=O)(=O)c1cc2[nH]c(=O)c(=O)[nH]c2cc1C` gave Vaccinia mCherry -9%, VACV Venus inh -4% and HCV inh -14%.
Cc1ccc(CN(C)C(=O)c2cccc(S(=O)(=O)N3CCN(c4ccccc4)CC3)c2)cc1 was read as Vaccinia mCherry -28%, VACV Venus inh -10% and HCV inh inconclusive.
`CN(C)C(CNC(=O)c1cccc(S(=O)(=O)N2CCN(c3ccccc3)CC2)c1)c1ccccc1` (stereo not drawn) gave HCV inh 13µM*.
For CC1=C(C(=O)OCc2ccc3c(c2)OCO3)C(c2cccc([N+](=O)[O-])c2)NC(=O)N1 (stereo not drawn) the results were Vaccinia mCherry inconclusive, VACV Venus inh -20% and HCV inh 11µM*.
`Cc1ccc(Cn2ncc3c(N4CCN(c5ccc(C)cc5)CC4)ncnc32)cc1` gave Vaccinia mCherry -20%, VACV Venus inh -20% and HCV inh inconclusive.
Screening COC(=O)[C@H](CCSC)NC(=O)Cn1cc(C)c(=O)[nH]c1=O returned Vaccinia mCherry inactive, VACV Venus inh -3% and HCV inh 0.5µM*.
For O=C(O)COc1ccc(OCCNC[C@H](O)COc2ccccc2)cc1 the results were Vaccinia mCherry -11% and VACV Venus inh -3%.
COc1ccc(N2CCN(C(CNC(=O)CC(C)(C)C)c3ccc4c(c3)OCO4)CC2)cc1 (stereo not drawn) was read as Vaccinia mCherry -11%, VACV Venus inh -15% and HCV inh 0%.
C[N+]1=C(/C=C/Nc2ccccc2Cl)C(C)(C)c2ccccc21 was read as Vaccinia mCherry 34%, VACV Venus inh 104% and HCV inh inconclusive.
For CN(CCC#N)C(=O)COC(=O)c1c2c(nc3ccccc13)/C(=C\c1ccco1)CC2 the results were Vaccinia mCherry inconclusive, VACV Venus inh -21% and HCV inh 13µM*.
For O=C(Nc1ccc(NS(=O)(=O)c2ccccc2)cc1)c1ccc(Cl)cc1 the results were Vaccinia mCherry -22%, VACV Venus inh -22% and HCV inh 28%.
Screening COc1ccccc1N1CC(C)(C)C(=O)N(C(=O)c2ccc(Cl)cc2)C1=S returned Vaccinia mCherry inconclusive, VACV Venus inh inconclusive and HCV inh -4%.
CCC(CC)C(=O)Nc1cc(-c2cn3cccnc3n2)ccc1OC was read as Vaccinia mCherry -1% and VACV Venus inh -8%.
Screening C#CCn1c(=NC(=O)c2ccc(S(=O)(=O)N3CCc4ccccc4C3)cc2)sc2cc(S(N)(=O)=O)ccc21 returned Vaccinia mCherry 6.3µM*, VACV Venus inh 7.9µM* and HCV inh -20%.
`CCC(C)n1c(SCc2c(F)cccc2Cl)nc2ccsc2c1=O` (stereo not drawn) gave Vaccinia mCherry -27%[7.34 µM] and VACV Venus inh -22%[7.34 µM].
`CN(C)c1ccc(NC2=C(Cl)C(=O)c3ccccc3C2=O)cc1` gave Vaccinia mCherry inconclusive, VACV Venus inh 11µM* and HCV inh 10µM*.
For Cc1ccc(-n2nc(C)c3c(C)c(CCC(=O)NCC4CCCO4)c(=O)n(C)c32)cc1 (stereo not drawn) the results were HCV inh -26%.
For COc1ccccc1NS(=O)(=O)c1cccc(C(=O)N/N=C/c2cn(-c3ccccc3)nc2-c2ccccc2)c1 the results were Vaccinia mCherry inconclusive, VACV Venus inh -14% and HCV inh inconclusive.
For O=C(/C=C/c1ccccc1)c1c[nH]c2ccccc12 the results were Vaccinia mCherry -21%[7.34 µM], VACV Venus inh -18%[7.34 µM] and HCV inh 0%.
COc1cccc(N2CCN(c3ccc(S(=O)(=O)N4CCN(C)CC4)cc3[N+](=O)[O-])CC2)c1 was read as Vaccinia mCherry -30%, VACV Venus inh -29% and HCV inh inconclusive.
Cc1ccc(Nc2cc(C)c3ccc(O)cc3n2)cc1C was read as HCV inh 10µM*.
Screening O=C(Nc1ccc(Oc2ccccc2)cc1)c1ccc(F)c(S(=O)(=O)N2CCN(c3cccc(Cl)c3)CC2)c1 returned Vaccinia mCherry inconclusive and VACV Venus inh -35%.
